An excerpt weighted towards active compounds, which were near 12% of everything screened.
HP1b binding inh = HP1-beta chromodomain-methylated histone interaction inhibition. P83916. 0.56% of 390,000 active. Potency, µM (series often up to 114 µM), most hits filed as inhibitors. AlphaScreen HP1-beta / biotin-H3K9me3 peptide binding. AID 540317; also: nearly all actives have a fitted effect of over 70% in size
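AlphaScreen: HP1-beta (50 nM) preformed 30 min with biotin-H3(1-18)K9me3 peptide (50 nM) in PBS pH 7.4, 0.01% Tween-20. Compound added for 30 min at RT, then streptavidin donor/nickel chelate acceptor beads (10 ug/mL) for 30 min.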
JMJD2A Tudor = JMJD2A Tudor domain (human) inhibition. AlphaScreen JMJD2A-Tudor / H3K4me3 peptide binding. Potency, µM (doses to about 114 µM), usual class: inhibitors. 4.4% of 390,000 active. AID 504339; also: nearly all actives have a fitted effect of over 50% in size
BAZ2B inh = blocks human BAZ2B; Q9UIF8; AlphaScreen BAZ2B-H3K14Ac peptide displacement; Potency, µM (top dose mostly 114 µM), hits mostly inhibitors; 4.4% of 360,000 active; AID 504333; also: nearly all actives have a fitted effect of over 60% in size
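BAZ2B 50 nM plus b-H3(5-23)K14Ac 50 nM, PBS pH 7.4/0.01% Tween-20, 30 min RT; compound added (max 110 uM), 30 min RT; streptavidin donor/Ni-chelate acceptor beads 10 ug/mL final, 20 min dark; AlphaScreen read.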
G9a inh = inhibitors of human histone lysine methyltransferase G9a. Q96KQ7. G9a H3K9 monomethylation, AlphaScreen, 2 h. Potency, µM (titrated, usually from 102 µM), most hits filed as inhibitors. 8.8% of 350,000 active; also: nearly all actives have a fitted effect of over 75% in size
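Methyltransferase reactions run at room temperature for 2 h (20 nM enzyme, 500 nM biotin-H3K9 peptide, 20 uM SAM) after a 15 min compound preincubation; product detected by AlphaScreen beads and anti-H3K9me1 antibody.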
Sfp PPTase inh = blocks B. subtilis Sfp PPTase activity. Biochemical Sfp PPTase activity, qHTS. 3.5% of 310,000 active. Q9F4F7. Potency, µM, hits mostly inhibitors;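 also: the enzyme is Sfp with the accession as filed and its product quenches rhodamine fluorescence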
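Step 1, compound plus 15 nM Sfp-PPTase, 15 min, room temperature. Step 2, add rhodamine-CoA (5 uM) and BHQ-2-YbbR (12.5 uM). Step 3, read 525/598 nm fluorescence at 0 and 30 min.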
Each line names hits and unclear results; the compound was inactive in the other large screens; ! = a repeat was not active. Calls follow the shape of the dose curve; as a rule, active = well fitted curve in the direction sought with a large enough effect; inconclusive = small, poorly fitted or top-dose-only effect, or another doubt; inactive = no such curve, though single readings can be large; an effect the other way counts as inactive or inconclusive.

COc1ccc(Sc2ccc(/C=C3\C(=O)NN(c4ccccc4)C3=O)o2)cc1	JMJD2A Tudor inconclusive, BAZ2B inh 8.91µM, G9a inh 10µM
CCCCC(=O)NC(c1ccco1)c1c(O)ccc2ccccc12 (configuration not stated)	none
CC1(C)OC2OC3C(CNCCO)OC(c4ccccc4)OC3C2O1 (configuration not stated)	none (no result: BAZ2B inh, G9a inh, Sfp PPTase inh)
c1coc(CNC2CCCCCCC2)c1	JMJD2A Tudor 50.1µM, BAZ2B inh 89.1µM, G9a inh 20µM
Cc1ccc(S(=O)(=O)NC(=O)c2cc(C)n(CCCn3ccnc3)c2C)cc1	JMJD2A Tudor 56µM, BAZ2B inh 32µM, G9a inh inconclusive
CCOc1cc2[nH]c(=S)n(CCN3CCCCC3CC)c(=O)c2cc1OCC (configuration not stated)	G9a inh 56.2µM
CC(C)c1ccc(C2C3=C(CC(C)(C)CC3=O)NC3=C2C(=O)c2ccccc23)cc1 (configuration not stated)	JMJD2A Tudor inconclusive, BAZ2B inh inconclusive, G9a inh inconclusive
S=c1[nH]ccn1-c1c(Cl)cccc1Cl	G9a inh 10µM
Oc1ccc(-c2csc(Nc3ncccn3)n2)cc1O	HP1b binding inh 71µM, JMJD2A Tudor 28µM, G9a inh 2.2µM, Sfp PPTase inh 50µM (no result: BAZ2B inh)
O=C(COc1ccc(Cl)cc1Cl)NNC(=S)NC(=O)c1ccco1	HP1b binding inh inconclusive, JMJD2A Tudor inconclusive, G9a inh 7.9µM, Sfp PPTase inh inconclusive
O=C(/C=C/c1ccc(N2CCCCC2)c([N+](=O)[O-])c1)c1ccc(O)cc1	HP1b binding inh 35µM, JMJD2A Tudor 28µM, BAZ2B inh 40µM
COc1ccc(OCC(=O)NNC(=O)Cn2c(=O)cnc3ccccc32)cc1	BAZ2B inh inconclusive, G9a inh 71µM (no result: Sfp PPTase inh)
CCN1CCN(Cc2ccc(OC)c(OCc3ccccc3)c2)CC1	G9a inh inconclusive
Cc1cccc(C)c1OCCn1c(C2CC(=O)N(Cc3ccc(F)cc3)C2)nc2ccccc21 (configuration not stated)	JMJD2A Tudor inconclusive, BAZ2B inh inconclusive (no result: Sfp PPTase inh)
CCC/C=C(\CCC)C(NC(=O)c1cccs1)c1ccc(C(=O)OC)cc1 (configuration not stated)	none (no result: HP1b binding inh, JMJD2A Tudor, BAZ2B inh, G9a inh)
CCOc1ccccc1-c1nnc2n1N=C(c1ccccc1OC)CS2	none (no result: HP1b binding inh, BAZ2B inh, G9a inh)
Cc1ccc(Nc2nnc(-c3ccc(C)c(S(=O)(=O)N4CCN(C)CC4)c3)c3ccccc23)c(C)c1	JMJD2A Tudor inconclusive (no result: Sfp PPTase inh)
CCCCCCCCCCCC(=O)NC(Cc1ccc(OC)c([N+](=O)[O-])c1)C(=O)O (configuration not stated)	G9a inh 28.2µM
Cc1ccc(/C=C2/NC(=O)N(Cc3ccc(Br)cc3)C2=O)o1	JMJD2A Tudor 50µM, G9a inh 32µM, Sfp PPTase inh 3.2µM
Cc1ccc2nc(N(CCCN(C)C)C(=O)c3ccc4ncsc4c3)sc2c1	JMJD2A Tudor 40µM, BAZ2B inh inconclusive, G9a inh 14µM, Sfp PPTase inh 40µM
CCOc1ccc(C(NC(=O)CC)c2c(O)ccc3ccccc23)cc1 (configuration not stated)	G9a inh inconclusive
C=CCOc1c(/C=N\NC(N)=O)cccc1OC	none (no result: G9a inh)
CCOC(=O)C1(C)C=C(Nc2ccc(OC)cc2)C(=O)N1c1ccccc1 (configuration not stated)	G9a inh inconclusive (no result: Sfp PPTase inh)
CCc1ccc(-n2nc3cc(C)c(NC(=O)c4ccccc4C)cc3n2)cc1	JMJD2A Tudor 89µM, BAZ2B inh inconclusive, G9a inh 7.9µM (no result: Sfp PPTase inh)
Cc1cc(S(=O)(=O)Nc2cccc(C(=O)O)c2)c(C)c(S(=O)(=O)c2ccccc2)c1	none (no result: Sfp PPTase inh)
Cc1nc2ccccc2c2oc(C(=O)N3CCC(N4CCCCC4)CC3)cc12	G9a inh 71µM
C=CCOC(=O)C1=C(C)NC(SCC(=O)N(CC)CC)=C(C#N)C1c1ccccc1 (configuration not stated)	none
COc1ccccc1-c1nc2c(c(SCc3cccc(Cl)c3)n1)Cc1c(CO)cnc(C)c1O2	none (no result: Sfp PPTase inh)
C[C@H](O)C(N)C(=O)O (some centres not stated)	none (no result: HP1b binding inh, JMJD2A Tudor, BAZ2B inh, G9a inh)
COc1cc2c(cc1OC)C(c1cc3ccccc3oc1=O)=NC(C)(C)C2	Sfp PPTase inh inconclusive
CC(C)(C)Nc1nc(SCC(=O)Nc2ccccc2Cl)nc(N2CCOCC2)n1	BAZ2B inh 79.4µM (no result: G9a inh)
CC(C)CC(=O)n1nc(-c2ccco2)nc1NCc1ccc(Cl)cc1	none (no result: Sfp PPTase inh)
O=C(CCn1c2c(c3ccccc31)CCCC2)NNC(=O)c1ccc(Cl)c([N+](=O)[O-])c1	HP1b binding inh inconclusive, JMJD2A Tudor inconclusive, G9a inh inconclusive
C/C(=N\NC(=O)c1cccc(O)c1)c1cccc(NC(=O)c2ccc(F)cc2)c1	none
S=c1[nH]nc(-c2ccccc2)o1	BAZ2B inh 79.4µM, G9a inh inconclusive
CN(Cc1ccc(-n2cccn2)cc1)C(=O)c1cnn2c1NC(c1ccco1)CC2C(F)(F)F (configuration not stated)	G9a inh inconclusive, Sfp PPTase inh 20µM
CCc1ccc(S(=O)(=O)/N=C2\C=CC(=O)c3ccccc32)cc1	BAZ2B inh 35µM, G9a inh 14µM (no result: HP1b binding inh, JMJD2A Tudor)
COc1ccc(NC(=O)Cn2cc(C(=O)c3ccccc3OC)c(=O)c3ccc(C)nc32)cc1OC	BAZ2B inh inconclusive (no result: Sfp PPTase inh)
CC[C@H](C)[C@H](NC(=O)[C@H](CO)NC(=O)[C@H](CC(C)C)NC(=O)[C@@H]1CCCN1C(=O)[C@@H]1CCCN1C(=O)[C@H](CC(=O)O)NC(=O)[C@@H](N)CC(=O)O)C(=O)N[C@@H](CC(=O)O)C(=O)N[C@@H](CC(C)C)C(=O)N[C@H](C(=O)N[C@@H](Cc1ccccc1)C(=O)N[C@@H](Cc1cnc[nH]1)C(=O)N[C@@H](CC(C)C)C(=O)N[C@@H](CC(C)C)C(=O)N[C@@H](CCCNC(=N)N)C(=O)N[C@H](C(=O)N[C@@H](CC(C)C)C(=O)N[C@@H](CC(C)C)C(=O)N[C@@H](CCC(=O)O)C(=O)N[C@@H](CC(C)C)C(=O)N[C@@H](C)C(=O)N[C@@H](CCCNC(=N)N)C(=O)N[C@H](C(=O)N[C@@H](CCC(N)=O)C(=O)N[C@@H](CO)C(=O)N[C@@H](CCC(N)=O)C(=O)N[C@@H](CCCNC(=N)N)C(=O)N[C@@H](CCC(=O)O)C(=O)N[C@@H](CCCNC(=N)N)C(=O)N[C@@H](C)C(=O)N[C@@H](CCC(=O)O)C(=O)N[C@@H](CCC(N)=O)C(=O)N[C@@H](CC(N)=O)C(=O)N[C@@H](CCCNC(=N)N)C(=O)N[C@H](C(=O)N[C@H](C(=O)N[C@@H](Cc1ccccc1)C(=O)N[C@@H](CC(=O)O)C(=O)N[C@@H](CO)C(=O)N[C@H](C(N)=O)C(C)C)[C@@H](C)CC)[C@@H](C)CC)[C@@H](C)O)[C@@H](C)O)[C@@H](C)O	none (no result: HP1b binding inh, JMJD2A Tudor, BAZ2B inh, G9a inh)
O=C(Cn1ncc2c3ccccc3n(Cc3cccc(Cl)c3)c2c1=O)NCCCN1CCCCC1	none (no result: Sfp PPTase inh)
CCc1c(C)sc(NC(=O)/C=C/C(=O)O)c1C(N)=O	G9a inh 35.5µM
COc1ccc(-c2nnc3n2-c2ccccc2SC3)cc1OC	BAZ2B inh inconclusive, G9a inh inconclusive, Sfp PPTase inh 79.4µM
COc1ccc(C2c3[nH]c4ccccc4c3CCN2C(=O)c2ccc(=O)n(C)n2)c(F)c1 (configuration not stated)	JMJD2A Tudor inconclusive, BAZ2B inh inconclusive, Sfp PPTase inh inconclusive (no result: G9a inh)
COc1ccc(C(NC(=O)CN2C(=O)NC3(CCc4ccccc43)C2=O)c2ccc(OC)cc2)cc1 (configuration not stated)	G9a inh 50.1µM (no result: Sfp PPTase inh)
CCOC(=O)CSc1nc2ccccc2n2cnnc12	G9a inh inconclusive, Sfp PPTase inh 56.2µM
CC(=O)Nc1ccc(S(=O)(=O)NCCC(=O)OCC(=O)c2cc(C)ccc2C)cc1	none (no result: Sfp PPTase inh)
CCN1C(C)=C(C(=O)OC)C(c2ccccc2)N2C(=O)[C@](O)(C(=O)OC)C(c3ccccc3)C(C(=O)c3ccccc3)=C12 (some centres not stated)	none (no result: HP1b binding inh, JMJD2A Tudor, BAZ2B inh, G9a inh)
COC(=O)C1=C(C)[C@H](O)[C@@H](C)[C@](C)(c2cc(OC)c(C)c(OC)c2COc2ccccc2)O1	none (no result: HP1b binding inh, JMJD2A Tudor, BAZ2B inh, G9a inh)
O=c1cc(-c2ccccc2)oc2cc(O[C@@H]3O[C@H](CO)[C@@H](O)[C@H](O)[C@H]3O)c(O)c(O)c12	Sfp PPTase inh 50µM (no result: HP1b binding inh, JMJD2A Tudor, BAZ2B inh, G9a inh)
CC1CCCC(C)N1C(=O)CSCc1ccc(Cl)cc1 (configuration not stated)	none
CCOC(=O)C1(C)NC(c2ccccc2F)C2C(=O)N(c3cccc(C(C)=O)c3)C(=O)C21 (configuration not stated)	HP1b binding inh inconclusive, JMJD2A Tudor 35µM
COc1ccc(OCC(=O)N/N=C/c2cccn2-c2cccc(C(=O)O)c2)cc1	HP1b binding inh inconclusive, JMJD2A Tudor 45µM, BAZ2B inh 79µM, G9a inh 35µM (no result: Sfp PPTase inh)
CC(NC(=O)c1ccco1)C(c1cccs1)N1CCN(c2ccccc2)CC1 (configuration not stated)	JMJD2A Tudor inconclusive, BAZ2B inh inconclusive, G9a inh inconclusive

Screens: PubChem, National Center for Advancing Translational Sciences (NCATS)
